Active and inactive are the calls of the source.
Assay: E. coli DRC41 culture turbidity changes, primary screen, E. coli filamentation inducer project, strain DRC41, OD650, 48 h (AID 1152);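 also: E. coli MC1000 strain DRC41 lacking acrAB efflux pump and sulA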
Details: E. coli DRC41 (acrAB sulA), higher = more signal, called active from +8 up or from −8 down

z-score, inactive:
C[C@]1(C(=O)O)c2ccccc2C(=O)N(Cc2cc(C(F)(F)F)cc(C(F)(F)F)c2)[C@H]1c1ccc(CO)cc1 -0.485, COC(=O)C(CC#Cc1ccc2c(c1)[C@]1(C(=O)N2)[C@H](c2ccc(OCCO)cc2)N2[C@H](c3ccccc3)[C@H](c3ccccc3)OC(=O)[C@H]2[C@@H]1C(N)=O)C(=O)OC -0.763, CN1C(=O)C2C=CC(C(O)c3ccc(I)cc3)N(N(c3ccccc3)c3ccccc3)C2C1=O (stereo unspecified) -1.27, COc1ccc([Si](C)(C)[C@@H]2[C@@H](CC(=O)N(CCO)Cc3ccccc3)O[C@]3(C(=O)N(Cc4cccc(I)c4)c4ccccc43)[C@H]2C)cc1 -0.307, COc1ccc([Si](C)(C)[C@H]2[C@H](CC(=O)N3CCC[C@H]3CO)O[C@@]3(C(=O)N(Cc4cccc(N5CCCCC5=O)c4)c4ccccc43)[C@@H]2C)cc1 0.499, O=C1C2C=CC(C(O)C3CCCCC3)N(Nc3ccccc3F)C2C(=O)N1c1ccccc1 (stereo unspecified) 0.128, C=C(COC)/C(=C/C[C@@H](OC(C)=O)c1cccc(OCCO)c1)c1cnc2ccccc2c1 0.441, COC(=O)C1=CC(c2ccc(CO)cc2)=CC(C2CC2)N(Cc2cc3c(cc2Br)OCO3)C=C1C(=O)OC (stereo unspecified) -0.938, O=C/C=C/c1ccc(-c2ccccc2)cc1 1.06, COc1ccc(C(O)C2C=CC3C(=O)N(C)C(=O)C3N2Nc2ccccc2)cc1 (stereo unspecified) -0.485, COCCOC(=O)N1C(=O)[C@@]2(c3cc(C#CCNC(N)=O)ccc31)[C@H](c1ccccc1OCCO)N1[C@H](c3ccccc3)[C@H](c3ccccc3)OC(=O)[C@H]1[C@@H]2C(=O)N1CCCCCCC1 -0.583, CC1C2C(CCCO)=CC(C3C(=O)N(C(N)=O)C(=O)C23)N1Cc1cccc(OC(F)(F)F)c1 (stereo unspecified) -0.114, CCCC=C(CCC)[C@@H](NC(=O)c1ccc(C(=O)OC)cc1)c1ccc(C(=O)OC)cc1 -1.99, COc1ccc(C#Cc2ccc3c(c2)[C@]2(C(=O)N3)[C@H](c3ccccc3OCCO)N3[C@H](c4ccccc4)[C@H](c4ccccc4)OC(=O)[C@H]3[C@@H]2C(=O)NC[C@H](O)c2ccccc2)cc1 1.21, C=C(C(=O)CC[C@@H](OC(=O)c1ccccc1-c1ccccc1C(=O)O)c1cccc(OCCO)c1)C(C)C 0.272, C[C@]1(C(=O)NC2CC2)c2ccccc2C(=O)N(Cc2cc(F)cc(C(F)(F)F)c2)[C@H]1c1ccc(CO)cc1 0.256, C=C(COC)C(=O)CC[C@H](OC(C)=O)c1ccccc1OCCO 0.618, CCOC(=O)C[C@H]1[C@H](OC(=O)Cc2ccc3c(c2)OCO3)[C@@H](NC(=O)CC(C)C)c2cc(OCCCO)ccc2N1C(=O)c1ccc2ccccc2n1 0.685, O=C1C[C@@](C(=O)NCC(F)(F)F)(c2ccc([N+](=O)[O-])cc2)[C@@H](c2ccc(CO)cc2I)N1CC12CC3CC(CC(C3)C1)C2 0.662, COc1cc(CO)cc(I)c1O[C@H]1C=C(C(=O)NCCO)C[C@@H](N(CCN2CCOCC2)C(=O)C2CCCO2)[C@@H]1O (stereo partly specified) 2.39, O=C1C2C=CC(C(O)C(c3ccccc3)c3ccccc3)N(Nc3ccccc3F)C2C(=O)N1c1ccccc1 (stereo unspecified) -1.6, COC(=O)C[C@H]1O[C@]2(C(=O)N(C)c3ccccc32)[C@@H](C)[C@@H]1[Si](C)(C)c1ccccc1 -0.297, CC(C)(C)OC(=O)CC[C@]1(C(=O)N2CCOCC2)COC(c2ccc(OCCCO)cc2)=N1 1.54, C=C(CC1([C@@H](NP(=O)(c2ccccc2)c2ccccc2)[C@H]2C[C@@H]2CCCC)CC1)c1cccc(OC)c1 -1.57, COc1ccc(C(=O)Nc2cccc(CN3C(=O)[C@]4(O[C@H](CC(=O)N(CCO)Cc5ccccc5)[C@@H]([Si](C)(C)c5ccc(OC)cc5)[C@@H]4C)c4ccccc43)c2)cc1 0.556, CC[C@@H](O[Si](C#C[Si](C(C)C)(C(C)C)C(C)C)(C(C)C)C(C)C)c1cn([C@H](CO)Cc2ccccc2)nn1 0.922
